# Test results as given in PubChem BioAssay (NCI).
# The panel holds about 79,000 compounds, 15% with a hit somewhere; the sample as a whole holds those more often. Values without a mark were called inactive. The source made the active and inactive calls. No stated cut-off is given here; in the data, active means growth inhibition above about 70%; inactive means the rest.
# Tests used:
# [1] = NCI Yeast Anticancer Drug Screen. Data for the rad50 strain (AID 155);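 further: 0% = growth of vehicle-only cultures of the same strain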; settings: S. cerevisiae rad50 strain growth inhibition; at 50.0 µM; stronger effect = higher value
# Procedure, shortened: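 Growth of the mutant yeast was measured after compound exposure and referenced to vehicle-treated cultures.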
# [2] = NCI Yeast Anticancer Drug Screen. Data for the mec2-1 strain (AID 157); settings: S. cerevisiae mec2-1 strain, at 50.0 µM, stronger effect = higher value
# Procedure, shortened: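 Readout is yeast growth inhibition, normalised to vehicle-treated controls, in the mec2-1 strain exposed to compound.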
# [3] = NCI Yeast Anticancer Drug Screen. Data for the sgs1 mgt1 strain (AID 161);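 further: 0% = growth of cultures given vehicle only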; settings: S. cerevisiae sgs1 mgt1 strain, at 50.0 µM, stronger effect = higher value
# Procedure, shortened: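 This yeast growth screen uses a strain with defined DNA-repair lesions; compound-treated growth is compared with vehicle-treated growth.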
# [4] = NCI Yeast Anticancer Drug Screen. Data for the cln2 rad14 strain (AID 165);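 further: 0% = growth equal to vehicle treated cultures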; settings: S. cerevisiae cln2 rad14 strain, at 50.0 µM, stronger effect = higher value
# Procedure, shortened: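 Relative to vehicle controls, growth inhibition of compound-treated cln2 rad14 yeast was recorded.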
# [5] = NCI Yeast Anticancer Drug Screen. Data for the bub3 strain (AID 167); settings: S. cerevisiae bub3 mutant strain, at 50.0 µM, stronger effect = higher value
# Procedure, shortened: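 Whole-cell yeast assay. The mutant strain was incubated with compounds, and growth inhibition was determined by comparison with vehicle-treated cells.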
# [6] = NCI Yeast Anticancer Drug Screen. Data for the mlh1 rad18 strain (AID 175); settings: S. cerevisiae mlh1 rad18 strain growth inhibition; at 50.0 µM; stronger effect = higher value
# Procedure, shortened: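 Test agents were incubated with a yeast strain of defined genotype (DNA damage repair defect). Inhibition of growth was derived by comparison with vehicle-exposed cultures.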
SMILES,growth inhibition [1],growth inhibition [2],growth inhibition [3],growth inhibition [4],growth inhibition [5],growth inhibition [6]
Nc1cnccn1,1.55%,4.1%,0.75%,-4.3%,9.3%,-10.6%
CC(=O)NC(Cc1cccc2ccccc12)C(=O)O (stereo not drawn),0.55%,-6.15%,-0.05%,-2%,2.6%,-6.45%
C(=C/c1ccccn1)/c1ccccc1,39.4%,15.1%,21.3%,16.5%,14.6%,11.1%
OCc1c(-c2ccccc2)oc(-c2ccccc2)c1CN1CCOCC1,11.9%,-0.95%,6.55%,-11.9%,12%,9.2%
COc1cc2c(c(C3(O)C(=O)N(C)c4ccccc43)c1OC)OCO2 (stereo not drawn),1.95%,-12.4%,12.8%,-53.1%,-52.6%,4.9%
CCCNC(=O)N1C(=O)c2ccccc2S1(=O)=O,-26.8%,-7.2%,7.85%,-26.1%,-14.1%,-22.6%
CC(C)C(=O)Nc1ccccc1,2.9%,-11.9%,2.7%,-25.6%,-13.6%,15.6%
O=c1c2c(nc3n1CCC3)sc1c(O)c(Br)ccc12,-44.7%,-26.6%,-46.7%,-25.1%,-40%,-52.1%
N#CCCN(c1ccc(C=Nc2ccc(C(=O)O)cc2)cc1)S(=O)(=O)c1ccccc1,-0.1%,-29.6%,7.4%,5.75%,19.9%,-11.1%
CC(=O)OCC#Cc1ccccc1,-10.9%,-14.1%,-0.2%,-17.6%,19.4%,-1.2%
CCC(CO)(CO)CBr,3.75%,-1.1%,0.6%,-14.7%,-4.9%,9.55%
CC1CC(C)(C)C(C[NH-])C1[NH-].[Cl][Pt+2][Cl] (stereo not drawn),23.8%,20.5%,34.3%,24.1%,28.9%,28.1%
CCC(C)Sc1nc2ccc(NC(=O)/C=C/C(=O)O)cc2s1 (stereo not drawn),31.5%,10%,11.7%,15.7%,13.5%,16.1%
NC(=O)NC(=O)Cc1ccc([N+](=O)[O-])cc1,5.1%,0.1%,5.1%,-5.15%,6.25%,-0.35%
CCOC(=O)C/C(C)=C1/N=C(c2ccccc2)OC1=O,28.9%,7.85%,23.2%,14.8%,37%,30.8%
Cc1cc(Cc2ccc(N)c(C)c2)ccc1N,3.4%,0.9%,-12.8%,-52.9%,-19%,-2.45%
O=C(Nc1ccc(Cl)c(Cl)c1)Nc1cccc2nsnc12,4.45%,7.35%,-2.7%,13.2%,-1.5%,26.2%
COCC12CC(CC1=O)C1C2ON2c3ccccc3C(=O)C12c1ccccc1 (stereo not drawn),50.9%,-8.25%,36.8%,37.8%,26.9%,18.6%
C/C(CCn1[nH]c(=O)ccc1=O)=N\O,-6.55%,-19.2%,-5.8%,-12.1%,-24.6%,-11.3%
CC12CC3CC(C)(C1)CC(SCCN=C(N)CCl)(C3)C2,98.5% (active),99% (active),99.3% (active),96.3% (active),99% (active),99.2% (active)
O=C(CN1C(=O)c2cccc3c(Br)ccc(c23)C1=O)c1ccc(F)cc1,-10.4%,-14.7%,7.6%,18.7%,-12%,1.3%
OC(c1ccccc1)(c1ccccc1)C(O)(c1ccccc1)c1ccccc1,4.3%,6.25%,19.5%,-16.2%,-3.35%,33.4%

SMILES,growth inhibition [1],growth inhibition [2],growth inhibition [3],growth inhibition [4],growth inhibition [5],growth inhibition [6]
O=C1CC2(CCc3ccccc32)C(=O)N1CN1CCN(CCO)CC1 (stereo not drawn),12.6%,-5.8%,3.9%,9%,7.15%,11.9%
CCN1c2nc3ccccc3nc2N(CC)c2nc3ccccc3nc21,-30.1%,12.5%,23.9%,6.55%,3.45%,5.3%
COc1ccc(/C(C#N)=C/c2ccc(N(C)CCC#N)cc2)cc1,28.2%,-24.1%,24.2%,-8.75%,15.2%,24.5%
COC(=O)C1=C(\N2CCOCC2)CCCC/C=C\1C(=O)OC,-2.55%,1.15%,-4.9%,-10.3%,3.65%,-4.5%
On1ccc(N2CCOCC2)cc1=NC1CCCCC1,25.9%,14.9%,14.5%,17.6%,3.7%,25.7%
CN1C(=O)C(Cl)(C#N)C(c2ccccc2)N(C)C1c1ccccc1 (stereo not drawn),5.7%,8.05%,18%,-37.9%,39.4%,20.1%
c1ccc(CSc2cnnc3ccccc23)cc1,3.9%,-10.8%,6%,-11.1%,14.1%,31.9%
CCCC/C(=N/O)c1ccccc1,7.4%,0.7%,-2.65%,-9.1%,-21.6%,-6.95%
Nc1ccc(S(=O)(=O)OCCOc2ccccc2)cc1,-2.85%,7.6%,2.6%,-4.2%,18.7%,-7.3%
CC(C)(c1ccccc1)[Si](c1ccccc1)(c1ccccc1)c1ccccc1,30.1%,-7.05%,9.95%,3.2%,-6.85%,0.65%
COC(=O)c1ccc(C(=O)OC)c2nc3ccccc3nc12,13.1%,9.35%,8.45%,8.9%,15.1%,7.6%
O=S(=O)(O)C(O)c1ccccc1 (stereo not drawn),1.25%,-2.85%,-8.85%,-10.9%,-15.1%,-6.2%
CCCCCCNC(=O)/C(=C\c1ccc(Cl)cc1Cl)NC(=O)c1ccccc1,-3.7%,-17.8%,-9.75%,33.1%,-16.5%,-9.6%
CC(C)(C)NCCCCCO,-11.8%,17.6%,16.1%,-8.35%,-5.7%,-16.1%
CC(C)=NOC(=O)Nc1ccccc1,44.4%,-19.8%,14.9%,-15.4%,1.7%,33.9%
Nc1ccc([N+](=O)[O-])c(F)c1,-6.05%,-6.8%,-3.25%,-11.8%,10.1%,9.15%
O=C(O)c1ccccc1NCn1c(=S)sc2ccccc21,63%,45.8%,60.6%,5.5%,43.8%,53.9%
O=[N+]([O-])c1ccc(Oc2c3ccccc3nc3ccccc23)cc1,11.3%,-3.7%,19.6%,-1.8%,-1.4%,14.4%
Cc1ccccc1C1(O)c2cccc3cccc(c23)C1(O)c1ccccc1C (stereo not drawn),2.95%,8.45%,-7.45%,-10.9%,10.9%,-22.4%
COc1ccc(/C=C2\CCC(CCN(C)C)(C3=CCCC3)C2=O)cc1 (stereo not drawn),2.1%,-6.6%,15%,18.1%,-14.4%,9.4%
COc1ccc(C(O)(c2ccccc2C)c2ccccc2OC)cc1 (stereo not drawn),16.1%,-2.4%,4.2%,-10.8%,20.7%,27.9%
